# Measured values as given in PubChem BioAssay AID1159580 (chemical genetic matrix, 2015).
# “And” between values parts separate entries of the source, which are not always exact repeats. Equal entries are not always repeated. About 2,000 (36%) of roughly 5,500 compounds were called active. Inconclusive results (about 18%) are left out. The list shows a part of the results. Unmarked numbers belong to inactive results. Cut-off read from the data, not from the text of the source: active = normalized growth mostly below about 0.91 (no sharp cut-off); inconclusive = no clear call, values can overlap the other calls; inactive = mostly above about 0.92.
# Assay: chemical genetic growth profiling, strain panel (AID 1159580);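 note: tested at 20 µM; growth read once vehicle control cultures reached saturation at 30 °C; 1 = growth at the plate median or of vehicle wells; lower values mean less growth of the strain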
# Conditions: S. cerevisiae deletion strains, growth OD
structure (smiles),measurement,setting,value
CCOC(=O)c1c(C)cc(O)c(C=O)c1O,normalized growth,"locus YAL013W, strain DEP1, hits give low values",0.271 (active)
same,normalized growth,"locus YAL021C, strain ccr4, hits give low values",0.615 (active)
same,normalized growth,"locus YAL026C, strain drs2, hits give low values",0.212 (active)
same,normalized growth,"locus YAL030W, strain snc1, hits give low values",0.725 (active)
same,normalized growth,"locus YBL061C, strain skt5, hits give low values",0.642 (active)
same,normalized growth,"locus YBR009C, strain hhf1, hits give low values",0.592 (active)
same,normalized growth,"locus YBR021W, strain FUR4, hits give low values",0.851
same,normalized growth,"locus YBR023C, strain chs3, hits give low values",0.619 (active)
same,normalized growth,"locus YBR171W, strain sec66, hits give low values",0.776 (active)
same,normalized growth,"locus YBR229C, strain ROT2, hits give low values",0.541 (active)
same,normalized growth,"locus YBR231C, strain swc5, hits give low values",0.548 (active)
same,normalized growth,"locus YBR279W, strain paf1, hits give low values",0.66 (active)
same,normalized growth,"locus YCL011C, strain gbp2, hits give low values",0.616 (active)
same,normalized growth,"locus YCL016C, strain dcc1, hits give low values",0.714 (active)
same,normalized growth,"locus YCL029C, strain bik1, hits give low values",0.144 (active)
same,normalized growth,"locus YCL061C, strain MRC1, hits give low values",0.624 (active)
same,normalized growth,"locus YCL069W, strain vba3, hits give low values",0.531 (active)
same,normalized growth,"locus YCR088W, strain abp1, hits give low values",0.832 (active)
same,normalized growth,"locus YDL005C, strain med2, hits give low values",0.903 (active)
same,normalized growth,"locus YDL035C, strain GPR1, hits give low values",0.21 (active)
same,normalized growth,"locus YDL040C, strain nat1, hits give low values",0.86 (active)
same,normalized growth,"locus YDL074C, strain BRE1, hits give low values",0.156 (active)
same,normalized growth,"locus YDL101C, strain DUN1, hits give low values",0.16 (active)
same,normalized growth,"locus YDL134C, strain PPH21, hits give low values",0.249 (active)
same,normalized growth,"locus YDL185W, strain tfp1, hits give low values",0.0651 (active)
same,normalized growth,"locus YDL192W, strain arf1, hits give low values",0.202 (active)
same,normalized growth,"locus YDR001C, strain nth1, hits give low values",0.841 (active)
same,normalized growth,"locus YDR069C, strain doa4, hits give low values",0.516 (active)
same,normalized growth,"locus YDR101C, strain arx1, hits give low values",0.181 (active)
same,normalized growth,"locus YDR137W, strain rgp1, hits give low values",0.202 (active)
same,normalized growth,"locus YDR150W, strain NUM1, hits give low values",0.436 (active)
same,normalized growth,"locus YDR159W, strain sac3, hits give low values",0.413 (active)
same,normalized growth,"locus YDR162C, strain NBP2, hits give low values",0.0543 (active)
same,normalized growth,"locus YDR195W, strain ref2",0.908
same,normalized growth,"locus YDR297W, strain sur2, hits give low values",0.609 (active)
same,normalized growth,"locus YDR318W, strain mcm21, hits give low values",0.142 (active)
same,normalized growth,"locus YDR334W, strain swr1, hits give low values",0.619 (active)
same,normalized growth,"locus YDR335W, strain msn5, hits give low values",0.623 (active)
same,normalized growth,"locus YDR388W, hits give low values",0.213 (active)
same,normalized growth,"locus YDR392W, strain spt3, hits give low values",0.135 (active)
same,normalized growth,"locus YDR502C, strain sam2, hits give low values",0.185 (active)
same,normalized growth,"locus YEL003W, strain gim4, hits give low values",0.582 (active)
same,normalized growth,"locus YEL037C, strain rad23, hits give low values",0.71 (active)
same,normalized growth,"locus YEL061C, strain CIN8 (second series), hits give low values",0.643 (active)
same,normalized growth,"locus YEL061C, strain CIN8, hits give low values",0.153 (active)
same,normalized growth,"locus YER015W, strain faa2, hits give low values",0.516 (active)
same,normalized growth,"locus YER016W, strain bim1, hits give low values",0.768 (active)
same,normalized growth,"locus YER110C, hits give low values",0.295 (active)
same,normalized growth,"locus YER111C, strain swi4, hits give low values",0.278 (active)
same,normalized growth,"locus YER155C, strain BEM2 (second series), hits give low values",0.409 (active)
same,normalized growth,"locus YER155C, strain BEM2, hits give low values",0.178 (active)
same,normalized growth,"locus YER167W, strain BCK2, hits give low values",0.105 (active)
same,normalized growth,"locus YFR010W, strain ubp6, hits give low values",0.681 (active)
same,normalized growth,"locus YGL078C, strain dbp3, hits give low values",0.57 (active)
same,normalized growth,"locus YGL086W, strain mad1, hits give low values",0.186 (active)
same,normalized growth,"locus YGL167C, strain pmr1, hits give low values",0.842 (active)
same,normalized growth,"locus YGL173C, strain kem1, hits give low values",0.27 (active)
same,normalized growth,"locus YGL227W, strain vid30, hits give low values",0.821 (active)
same,normalized growth,"locus YGL240W, strain doc1, hits give low values",0.503 (active)
same,normalized growth,"locus YGL248W, strain PDE1, hits give low values",0.236 (active)
same,normalized growth,"locus YGL253W, strain hxk2, hits give low values",0.283 (active)
same,normalized growth,"locus YGR078C, strain PAC10, hits give low values",0.103 (active)
same,normalized growth,"locus YGR135W, strain pre9, hits give low values",0.119 (active)
same,normalized growth,"locus YGR229C, strain SMI1, hits give low values",0.0734 (active)
same,normalized growth,"locus YGR252W, strain gcn5, hits give low values",0.303 (active)
same,normalized growth,"locus YHR013C, strain ard1, hits give low values",0.506 (active)
same,normalized growth,"locus YHR027C, strain rpn1, hits give low values",0.405 (active)
same,normalized growth,"locus YHR030C, strain SLT2, hits give low values",0.064 (active) and 0.117 (active)
same,normalized growth,"locus YHR079C, strain IRE1 (second series), hits give low values",0.16 (active)
same,normalized growth,"locus YHR079C, strain IRE1, hits give low values",0.138 (active)
same,normalized growth,"locus YHR094C, strain hxt1, hits give low values",0.231 (active)
same,normalized growth,"locus YHR129C, strain ARP1, hits give low values",0.187 (active)
same,normalized growth,"locus YHR142W, strain chs7, hits give low values",0.345 (active)
same,normalized growth,"locus YHR200W, strain rpn10, hits give low values",0.484 (active)
same,normalized growth,"locus YIL066C, strain RNR3, hits give low values",0.167 (active)
same,normalized growth,"locus YIL073C, strain SPO22, hits give low values",0.211 (active)
same,normalized growth,"locus YIL125W, strain kgd1, hits give low values",0.471 (active)
same,normalized growth,"locus YIR030C, strain dcg1, hits give low values",0.196 (active)
same,normalized growth,"locus YJL092W, strain hpr5, hits give low values",0.756 (active)
same,normalized growth,"locus YJL095W, strain BCK1 (second series), hits give low values",0.381 (active)
same,normalized growth,"locus YJL095W, strain BCK1, hits give low values",0.0697 (active) and 0.127 (active)
same,normalized growth,"locus YJL115W, strain asf1, hits give low values",0.784 (active)
same,normalized growth,"locus YJL129C, strain trk1, hits give low values",0.613 (active)
same,normalized growth,"locus YJL134W, strain LCB3, hits give low values",0.535 (active)
same,normalized growth,"locus YJL154C, strain vps35, hits give low values",0.774 (active)
same,normalized growth,"locus YJL164C, strain tpk1, hits give low values",0.587 (active)
same,normalized growth,"locus YJL166W, strain qcr8, hits give low values",0.449 (active)
same,normalized growth,"locus YJL168C, strain set2, hits give low values",0.534 (active)
same,normalized growth,"locus YJL187C, strain SWE1 (second series), hits give low values",0.15 (active)
same,normalized growth,"locus YJL187C, strain SWE1, hits give low values",0.625 (active)
same,normalized growth,"locus YJR043C, strain POL32, hits give low values",0.209 (active)
same,normalized growth,"locus YJR066W, strain TOR1, hits give low values",0.091 (active)
